Measurements as given in PubChem BioAssay AID817 (Emory University Molecular Libraries Screening Center, 2007).
Among all 140,000 compounds or so, about 300 (0.21%) were called active.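 Rule for the calls: active = z-score above 3 at both the 24 hr and the 30 hr optical density reads; inactive = the rest, inconclusive results apart.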 What follows is part of a selection rich in actives, with near analogues and random picks from the rest.

Assay: restorers of sdo1-deficient yeast growth – S. cerevisiae, bone marrow failure model, primary screen (AID 817);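 note: z-score against mean and SD of all compound wells on the same plate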
Details: S. cerevisiae sdo1-depleted JHY4D growth rescue, at 10 µM, stronger effect = higher value, pdr5 snq2 efflux-pump mutant strain
[1] = OD600, measured here: growth rescue at 24 h

SMILES | z-score (OD600 30 h) | z-score [1]
COc1ccccc1OCc1ccc(C(=O)N2CCN(C)CC2)o1 | 0.86 (inactive) | 0.24
O=C(Cc1ccc(-c2ccccc2)cc1)NC(c1ccccc1)c1ccccc1 | -0.71 (inactive) | -0.45
COc1cc(OC)c(C(=O)OC(C)C(=O)Nc2cc(C(F)(F)F)ccc2Cl)cc1OC (centres undefined) | -0.55 (inactive) | -0.89
Cc1c(Cl)cccc1NC(=O)Nc1ccc(C(=O)N2CCCC2)cc1 | 0.9 (inactive) | -0.18
COC(=O)c1cc(C(=O)N(Cc2ccccc2)c2ccccn2)cc([N+](=O)[O-])c1 | -0.07 (inactive) | -0.08
COc1cc(/C=C/CO)cc(OC)c1O[C@@H]1O[C@H](CO)[C@@H](O)[C@H](O)[C@H]1O | 0.24 (inactive) | 0.99
Cc1cc(C)cc(NC(=S)NCc2ccc(F)cc2)c1 | -0.44 (inactive) | -0.91
CN(C)/C(=N\OC(=O)c1ccccc1)c1nonc1N | -0.17 (inactive) | 0.24
Cc1nc(CC(=O)NNS(=O)(=O)c2ccc(F)c(Cl)c2)cs1 | -0.8 (inactive) | -1.4
CCCNC(=O)NC(=O)COC(=O)CC(NC(N)=O)c1ccc(Cl)cc1 (centres undefined) | 1.01 (inactive) | 0.32
O=C(CSc1ccc(C(F)(F)F)cc1[N+](=O)[O-])NCCOc1ccccc1 | -0.75 (inactive) | -0.39
COc1ccc(/C(C)=N/Nc2cc(C(F)(F)F)ccc2Cl)c(OC)c1 | -0.18 (inactive) | -0.33
c1ccc(C2CNCc3c2ccc2ccccc32)cc1 (centres undefined) | -0.88 (inactive) | -1.37
Cc1ccc(C(=O)CNc2ccc(F)cc2)cc1 | 0.78 (inactive) | -0.09
CC(=O)N1CCN(CC(=O)Nc2ccc(SC(F)F)cc2)CC1 | 1.61 (inactive) | 1.79
O=C(NC(=S)NC1CCSC1=O)c1ccccc1F (centres undefined) | 1.34 (inactive) | 0.37

SMILES | z-score (OD600 30 h) | z-score [1]
CCN(C(=O)COc1cccnc1[N+](=O)[O-])C1CCS(=O)(=O)C1 (centres undefined) | 0.14 (inactive) | 0.45
CSCC[C@H](NC(=O)OC(C)(C)C)C(=O)N/N=C/c1cc2ccc(C)cc2nc1Cl | -1.17 (inactive) | -0.96
O=C(COC(=O)/C=C/c1cccc(Cl)c1)NCCc1ccccc1 | 3.39 (active) | 3.67
O=C(CSc1nc2ccccc2c(=O)n1CCCO)N1CCc2ccccc21 | -1.29 (inactive) | -0.81
COc1cc(OC)nc(S(C)(=O)=O)n1 | 3.91 (active) | 4.26
C=CCn1c(SCc2ccc(Cl)c(Cl)c2)nnc1C(CO)NC(=O)c1ccc(OC)cc1 (centres undefined) | 0.22 (inactive) | -0.41
COc1ccc(C)cc1Nc1nc(-c2c(C)[nH]c3ccccc23)cs1 | -0.39 (inactive) | -0.09
COCCn1c(=NC(=O)c2ccccc2[N+](=O)[O-])sc2cc(S(C)(=O)=O)ccc21 | -0.84 (inactive) | -0.91
Cc1ccc(/C=N/NC(=O)CNC(=O)COc2ccccc2)o1 | 1.11 (inactive) | 1.1
O=C(NCc1cccs1)C(=O)NCC1OCCCN1S(=O)(=O)c1ccc(F)cc1 (centres undefined) | -0.71 (inactive) | -1.35
COCCOC(=O)c1c(C)oc2cc(Br)c(OCC(N)=O)cc12 | 0.6 (inactive) | 0.18
CCCn1c(=O)c2c(C(F)(F)F)cc(-c3cccs3)nc2n(CCC)c1=O | 1.32 (inactive) | 2.13
COc1ccc(C(=O)NC2(C(F)(F)F)NC(=O)N(CCCc3ccccc3)C2=O)c(OC)c1OC (centres undefined) | -0.49 (inactive) | 0.17
NC(=O)CCC(NS(=O)(=O)c1ccc(Cl)cc1)C(=O)NCc1ccccc1Cl (centres undefined) | -0.28 (inactive) | -1.21
O=C(NN1C(=O)C2C3C=CC(O3)C2C1=O)c1ccncc1 (centres undefined) | 0.24 (inactive) | -0.88
CCCCC(NS(=O)(=O)c1ccc(C)cc1)C(=O)Oc1ccc2c3c(c(=O)oc2c1)CCC3 (centres undefined) | 3.73 (inactive) | 0.78
